Most compounds without a hit are left out; they make up all but 4% or so of the library.
UGM FP inh = blocks M. tuberculosis UGM enzyme; P9WIQ1; purified UGM, fluorescence polarization probe displacement; inhibition, % at 10 µM; 320,000 tested, 0.06% active; in the data active means inhibition above about 10%, passing the limit was not always enough
Target sequence (P9WIQ1 whole entry, looked up): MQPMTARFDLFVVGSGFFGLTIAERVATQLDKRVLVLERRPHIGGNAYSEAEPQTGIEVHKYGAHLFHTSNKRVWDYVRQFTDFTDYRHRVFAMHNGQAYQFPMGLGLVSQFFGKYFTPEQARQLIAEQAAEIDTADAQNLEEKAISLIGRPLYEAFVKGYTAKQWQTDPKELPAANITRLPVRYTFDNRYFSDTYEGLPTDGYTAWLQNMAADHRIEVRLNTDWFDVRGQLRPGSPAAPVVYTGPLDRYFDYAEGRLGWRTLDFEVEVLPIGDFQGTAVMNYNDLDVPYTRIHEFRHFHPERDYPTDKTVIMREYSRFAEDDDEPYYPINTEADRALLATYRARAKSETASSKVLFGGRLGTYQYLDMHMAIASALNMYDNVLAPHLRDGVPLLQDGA
Mtb betalactam = beta-lactam sensitization of Mtb H37Rv; M. tuberculosis H37Rv growth with meropenem, percent inhibition; inhibition, % at 25 µM; 330,000 tested, 0.27% active; call rule not given here;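 further: growth measured after seven days incubation then overnight dye step; 0% = bacteria only wells and 100% = bacteria with antibiotic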
GDH-TPI counter-1 = counter-screen for M. tuberculosis FBA inhibitors: GDH-TPI coupled enzymes; GDH-TPI coupled enzyme counterscreen, NADH absorbance; inhibition, % at 4.8 µM; 360,000 tested, 1.2% active; AID 588335; in the data active means inhibition above about 30%;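 further: 0% = DMSO wells and 100% = wells lacking the enzyme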
Mtb FBA inh = inhibitors of M. tuberculosis fructose-bisphosphate aldolase; P9WQA3; purified M. tuberculosis FBA, fluorescence read-out; AID 588726; 360,000 tested, 2.3% active; inhibition, % at 1 µM;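 further: 0% = vehicle and 100% = reference inhibitor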
Rv3671c protease = inhibitors of M. tuberculosis serine protease Rv3671c. P9WHR9. inhibition, % at 5.96 µM. 320,000 tested, 0.048% active. AID 2606; in the data active means inhibition above about 38%;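 further: extracellular domain of Rv3671c used as enzyme; 0% = enzyme with DMSO and 100% = no enzyme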
RecA intein inh = Mtb RecA intein splicing inhibition. P9WHJ3. cell-free RecA intein splicing, fluorescence. inhibition, % (no concentration beside the values). 290,000 tested, 0.75% active. AID 2221; in the data active means inhibition above about 30%;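 further: 0% = vehicle wells and 100% = reference inhibitor control wells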
Mtb FBA inh conf = confirmation of M. tuberculosis fructose-bisphosphate aldolase inhibitors; shares compounds with Mtb FBA inh; purified M. tuberculosis FBA, fluorescence read-out; inhibition, % at 1 µM; 5,600 tested, 78% active; AID 651616;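 further: 0% = vehicle wells and 100% = reference inhibitor wells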
GDH-TPI counter-2 = inhibits GDH-TPI coupling enzymes, flagging Mtb FBA hits. GDH-TPI coupled enzyme counterscreen, fluorescence. shares compounds with Mtb FBA inh. AID 652141. inhibition, % at 1 µM. 5,600 tested, 81% active; in the data active means inhibition above about 10%
The depositor's hits bear a star; . = not tested or not shown; + = active, no number. Unless noted, no stated cut-off is given here; in the data, active means inhibition above about 27%; inactive means the rest.

SMILES	UGM FP inh	Mtb betalactam	GDH-TPI counter-1	Mtb FBA inh	Rv3671c protease	RecA intein inh	Mtb FBA inh conf	GDH-TPI counter-2
COc1ccc(NS(=O)(=O)c2ccc3c(c2)NC(=O)C(C)S3)cc1 (configuration not stated)	-1	3	4	3	5	21	.	.
COc1ccc(-c2nc(C#N)c(NCc3ccc(F)cc3)o2)cc1OC	1	8	10	103*	6	3	74*	55*
COc1ccc(-c2nc3n(c2C)Cc2ccccc2-3)cc1	1	4	7	111*	-3	0	101*	93*
CCCOc1ccc(C(CC(=O)O)NC(=O)c2ccc3c(c2)OCO3)cc1 (configuration not stated)	-1	-6	-6	-10	0	-2	.	.
Cc1cc(=O)n(Cc2ccccc2)c(O)c1C#N	-1	-5	11	6	-7	2	.	.
O=C1c2ccccc2OCOc2ccccc21	0	-1	7	3	2	2	.	.
O=c1[nH]c(N/N=C/c2ccccc2)nc2ccccc12	0	9	15	56*	-5	-6	-5	-5
Cc1cc(NC(C)c2ccccc2)n2ncc(-c3ccccc3)c2n1 (configuration not stated)	0	49	-8	33*	3	17	41*	30*
COC(=O)c1cc(COc2ccc3c(c2)oc(=O)c2ccccc23)c(C)o1	3	-3	6	32*	-4	-3	107*	81*
CCCc1cc(Nc2c(C)n(C)n(-c3ccccc3)c2=O)n2c(nc3ccccc32)c1C#N	-1	-4	13	8	-3	-10	.	.
O=C(NNC(=O)c1ccc(O)cc1O)c1ccc(-c2ccccc2)cc1	-1	-8	22	5	0	1	.	.
COCCOC(=O)C1=C(N)Oc2c(oc(CO)cc2=O)C1c1ccccc1F (configuration not stated)	3	0	11	1	11	1	.	.
COCC(=O)N1CCc2ccc(NC(=O)c3ccc(C(F)(F)F)cc3)cc2C1	0	-2	10	7	-1	6	.	.
CCOC(=O)c1[nH]c2cc(OC)c(OC)cc2c1NC(=O)CCN1CCSCC1	1	0	20	107*	0	0	126*	115*
CCCN1C(=O)c2ccccc2NC1c1ccc(Cl)c(Cl)c1 (configuration not stated)	0	-1	9	60*	-1	8	104*	107*
CCN(C(=O)C1CC1)C1CCS(=O)(=O)C1 (configuration not stated)	1	-4	-6	35*	2	1	121*	106*
Nc1ccc2c(c1)C(=O)N(CCCCCC(=O)O)C2	-2	-7	4	38*	3	1	121*	110*
COc1ccc(C2=NN(c3ccccc3)C(c3ccc(OC)c(OC)c3)C2)cc1 (configuration not stated)	-3	8	11	80*	14	3	53*	51*
COc1ccc2c(c1)c1ncn(CCc3ccccc3)c(=O)c1n2C	-2	54	16	105*	-19	5	106*	91*
C[C@H]1CN([C@@H](C)CO)C(=O)c2cc(/C=C/c3ccccc3)cnc2O[C@H]1CN(C)C(=O)c1cccc(F)c1	.	.	3	64*	.	.	66*	58*
COc1ccccc1CCC(=O)Nc1ccc2c(c1)c(=O)n(C)n2-c1cccs1	.	.	8	1	.	.	.	.
Cc1ccc(CNC(=S)Nc2ccc3c(c2)c(=O)n(C)n3Cc2cccc(C(F)(F)F)c2)cc1	.	.	13	36*	.	.	141*	101*
CC(C)(C)NC(=O)CN(C(=O)CS(=O)CC(=O)Nc1ccc(F)cc1)c1ccc2c(c1)OCCO2 (configuration not stated)	0	8	-2	4	-9	6	.	.
O=c1c2ccccc2[nH]c(=S)n1-c1cccc(S(=O)(=O)N2CCCC2)c1	-2	8	5	-1	-7	-3	.	.
Cc1ccc(NC(=O)C(C)N2CCN(C)CC2)cc1S(=O)(=O)N1CCOCC1 (configuration not stated)	0	-8	-10	0	-2	.	.	.
Cc1nc2cc3ccccc3cc2c(=O)[nH]1	-1	1	19	67*	8	0	2	-4

Screens deposited in PubChem by several laboratories.
